Test results reported in PubChem BioAssay (Tox21).
Inconclusive results are not listed. Where a call stands in place of a potency, no number is given. Unmarked numbers belong to inactive results. Calls of active or inactive are those of the source. The call rests on the fitted dose curve; in most records, active means well fitted activation curve with a large enough effect in the repeat runs; inconclusive means weak or mixed curves; inactive means flat fitted curve, though single readings scatter.

Test: A CellTox Green Cytotoxicity Assay to monitor cytotoxicity in HEK293 cells - 8 hour (AID 1224884); further: nearly all actives have a fitted effect of over 35% in size
Details: CellTox Green fluorescence; series mostly up to 76.8 µM
Text: National Center for Advancing Translational Sciences [NCATS]
NIH Chemical Genomics Center [NCGC]
U.S. Environmental Protection Agency [EPA]
National Institutes of Environmental Health Sciences [NIEHS]
National Toxicology Program [NTP]
Cell-based models are critical for drug discovery. Determining the natural cytotoxic effects resulting from test compounds is an essential research activity. A CellTox Green Cytotoxicity Assay to monitor cytotoxicity in real time of continues cell culture during 40 hours of the compound treatment was used to screen Tox21 10K library compounds in Hek293 cells. CellTox Green Cytotoxicity Assay is a nonlytic, homogeneous, biofluorescent method to measure cytotoxicity in cell culture after experimental manipulation. The assay system uses a proprietary asymmetric cyanine dye that is excluded from viable cells but preferentially stains the dead cell's DNA. […] Viable cells produce no appreciable increases in fluorescence. Therefore, the fluorescence signal produced by the binding interaction with dead cell DNA is proportional to cytotoxicity.
The mixture of Hek293 cell suspension and reagents were dispensed at 600cells/6 ul/well in 1536-well tissue culture treated black solid bottom plates using a Multidrop dispenser. After the assay plates were incubated at a 37 C/5% CO2 incubator for 5 hours, 23 nL of compounds dissolved in DMSO, positive and negative controls was transferred to the assay plate by a pintool work station. The plates were incubated at 37 C for 40 hours. The fluorescence intensity were measured at 0h, 8h, 16h, 24h, 32h and 40h time points using ViewLux plate reader during compound treatment.
With `CCNc1nc(Cl)nc(NC(C)(C)C)n1` the Potency was “inactive”.
For `OP(O)c1ccccc1`, the Potency was “inactive”.
For `NNC(N)=O`, the Potency was “inactive”.
For `CCOC(=O)c1ncn2c1CN(C)C(=O)c1c(I)cccc1-2`, the Potency was “inactive”.
For `CCC(CC)(CNC(=O)CCCO)c1cccc(OC)c1`, the Potency was “inactive”.
`Brc1c(Br)c(Br)c(Br)c(Br)c1Br` showed a cytotoxicity increase of 12.9% [at 6.97 µM].
For `O=C(O)C(Cl)Br` (stereo not given), the Potency was “inactive”.
In the case of `CCN[C@@H](C)Cc1cccc(C(F)(F)F)c1`, the Potency is reported as “inactive”.
For `BrCCc1ccccc1`, the Potency was “inactive”.
In the case of `CC(C)(N)Cc1ccc(Cl)cc1`, the Potency is reported as “inactive”.
For `CN(C)CCN(C)C`, the Potency was “inactive”.
For `COP(=O)(O)OC`, the Potency was “inactive”.
In the case of `O=C1CC(=O)NC(=O)N1`, the Potency is reported as “inactive”.
In the case of `Cc1ccc(S(=O)(=O)N[C@@H](CCCCN)C(=O)CCl)cc1`, the Potency is reported as “inactive”.
With `O=C/C=C/c1ccco1` the Potency was “inactive”.
For `CC(C)(C)NC[C@H](O)c1ccc(O)cc1Cl`, the Potency was “inactive”.
For `ClC1=C(Cl)C2(Cl)C(CBr)CC1(Cl)C2(Cl)Cl` (stereo not given), the Potency was “inactive”.
In the case of `CCN[C@@H](C)Cc1ccccc1`, the Potency is reported as “inactive”.
In the case of `O=c1[nH]c2ccccc2o1`, the Potency is reported as “inactive”.
With `O=C(Cl)OCc1ccccc1` the Potency was “inactive”.
With `[O-][Br+2]([O-])O` the Potency was “inactive”.
In the case of `N#CN`, the Potency is reported as “inactive”.
In the case of `CCNP(=S)(OC)O/C(C)=C/C(=O)OC(C)C` (stereo not given), the Potency is reported as “inactive”.
In the case of `CC(=O)CN(CC(C)=O)N=O`, the Potency is reported as “inactive”.
With `CCCCCCCC(=O)Cl` the Potency was “inactive”.
For `CCCCCCC(=O)CCCCCC/C=C/C[C@@H](O)[C@H](O)[C@@](N)(CO)C(=O)O`, the cytotoxicity increase was -3.97% [at 15.8 µM].
With `CC#Cc1cc(C)nc(Nc2ccccc2)n1` the Potency was “inactive”.
For `CC(Cc1ccccc1)NCCn1cnc2c1c(=O)n(C)c(=O)n2C` (stereo not given), the Potency was “inactive”.
With `CCC(=O)OC1(c2ccccc2)CCN(C)CC1` the Potency was “inactive”.
For `CCc1cc(OC)c(C[C@H](C)N)cc1OC`, the Potency was “inactive”.
`CC(=O)OCC1=C(C(=O)O)N2C(=O)[C@@H](N)[C@H]2SC1` gave a cytotoxicity increase of -3.34% [at 15.8 µM].
With `CN1COCN(Cc2cnc(Cl)s2)/C1=N\[N+](=O)[O-]` the Potency was “inactive”.
Compound `O=P(O)(O)CN(CP(=O)(O)O)CP(=O)(O)O` has a cytotoxicity increase of 30% [at 15.8 µM].
In the case of `Clc1nc(Cl)nc(Nc2ccccc2Cl)n1`, the Potency is reported as “inactive”.
With `CCCOC(=O)Cc1ccc(OCC(=O)N(CC)CC)c(OC)c1` the Potency was “inactive”.
In the case of `COc1cc(CCN)cc(OC)c1OC`, the Potency is reported as “inactive”.
In the case of `O=C(CCl)NCO`, the Potency is reported as “inactive”.
For `CC[C@H](O)C(C[C@H](C)N(C)C)(c1ccccc1)c1ccccc1`, the Potency was “inactive”.
For `CCC(C)(C#N)N=NC(C)(C#N)CC` (stereo not given), the Potency was “inactive”.
For `BrCc1ccc(Br)cc1`, the Potency was “inactive”.
